Measurements published in PubChem BioAssay (NCI).
Compounds without any hit were thinned out: in the full panel of roughly 79,000, 15% have a hit. No stated cut-off is given here; in the data, active means growth inhibition above about 70%; inactive means the rest.

Tests used:
[1] = NCI Yeast Anticancer Drug Screen. Data for the rad50 strain (AID 155);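 further: 0% = growth of vehicle-only cultures of the same strain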; settings: S. cerevisiae rad50 strain growth inhibition; at 50.0 µM; stronger effect = higher value
Outline: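 Genetically altered yeast (DNA repair pathway); compound treatment; growth inhibition vs vehicle ctrl.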

[2] = NCI Yeast Anticancer Drug Screen. Data for the mec2-1 strain (AID 157); settings: S. cerevisiae mec2-1 strain, at 50.0 µM, stronger effect = higher value
Outline: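 Each compound was tested on mec2-1 yeast, a strain altered in DNA damage repair or cell cycle control. Growth inhibition is reported relative to vehicle.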

[3] = NCI Yeast Anticancer Drug Screen. Data for the sgs1 mgt1 strain (AID 161);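 further: 0% = growth of cultures given vehicle only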; settings: S. cerevisiae sgs1 mgt1 strain, at 50.0 µM, stronger effect = higher value
Outline: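 Genetically altered yeast, compound exposure, growth inhibition relative to vehicle.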

[4] = NCI Yeast Anticancer Drug Screen. Data for the cln2 rad14 strain (AID 165);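 further: 0% = growth equal to vehicle treated cultures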; settings: S. cerevisiae cln2 rad14 strain, at 50.0 µM, stronger effect = higher value
Outline: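 Test compounds were added to cln2 rad14 yeast cultures; inhibition of growth was then determined by comparison with vehicle treatment.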

[5] = NCI Yeast Anticancer Drug Screen. Data for the bub3 strain (AID 167); settings: S. cerevisiae bub3 mutant strain, at 50.0 µM, stronger effect = higher value
Outline: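 Yeast carrying a defined mutation is treated with each compound, and growth is compared with that of vehicle-exposed cells to give inhibition.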

[6] = NCI Yeast Anticancer Drug Screen. Data for the mlh1 rad18 strain (AID 175); settings: S. cerevisiae mlh1 rad18 strain growth inhibition; at 50.0 µM; stronger effect = higher value
Outline: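 Inhibition values reflect reduced growth of mutant yeast versus vehicle-treated controls following compound exposure; the mutations affect DNA damage repair.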

Measured: growth inhibition

O=C1C2C3CCC(C3)C2C(=O)N1CCO (stereo unspecified)
inactive: [1] 3.35% | [2] 6% | [3] 7.15% | [4] 4.85% | [5] 17.9% | [6] -2.45%

NC1=NC2(COC(c3ccccc3)(c3ccccc3)c3ccccc3)OC(COC(c3ccccc3)(c3ccccc3)c3ccccc3)C(O)C2O1 (stereo unspecified)
inactive: [1] 28.4% | [2] -5.4% | [3] 30.6% | [4] 5.25% | [5] 34.4% | [6] 13.4%

Cc1ccc(C)c(NC(=O)C2C(=O)C(=O)N(c3cc(C)ccc3C)C2=O)c1 (stereo unspecified)
inactive: [1] 29.4% | [2] -8.3% | [3] -18.5% | [4] 7.2% | [5] -0.95% | [6] 10.7%

CC(=O)Nc1cc(-c2ccccc2)ccc1O
inactive: [1] 56.7% | [2] 30.1% | [3] 56.8% | [4] 32.2% | [5] 40.2% | [6] 57.4%

COC1(OC)CCC2=C(C)C(=O)CCC2(CO)C1 (stereo unspecified)
inactive: [1] 15.7% | [2] -2.95% | [3] -5.95% | [4] -51.8% | [5] -14.4% | [6] -1.9%

c1ccc(Cn2nnc(-c3ccccc3)n2)cc1
inactive: [1] 19.3% | [2] 8.45% | [3] 5.3% | [4] -10.3% | [5] 32.9% | [6] 18.4%

CC(C)N(C(=O)c1cccc(C(=O)N(C(C)C)C(C)C)c1)C(C)C
inactive: [1] 12.7% | [2] 2.45% | [3] 0.25% | [4] 11.3% | [5] 16.9% | [6] 33.4%

CCOC(=O)n1ccnc1
inactive: [1] -6.4% | [2] -5.45% | [3] 1.5% | [4] 8% | [5] 9.05% | [6] -2.95%

COc1cc(NS(=O)(=O)c2ccc(C)cc2)c2c(c1N)C(=O)c1ccccc1C2=O
inactive: [1] -3.4% | [2] -8.15% | [3] -4.1% | [4] 5.35% | [5] 5.55% | [6] -1.05%

CC(CC(C(=O)N(C)C)(c1ccccc1)c1ccccc1)[N+](C)(C)[O-] (stereo unspecified)
inactive: [1] 5.5% | [2] 17.4% | [3] 0.1% | [4] 11.9% | [5] 13.3% | [6] 3.8%

CCOC(=O)C1=C(C)C/C(=N/NC(N)=O)CC1
inactive: [1] 6.35% | [2] -17.9% | [3] -0.95% | [4] 0.05% | [5] -0.95% | [6] -7.85%

COSCCCC(C)=O
inactive: [1] 25.5% | [2] 4% | [3] -5.15% | [4] 13.8% | [5] 6.55% | [6] 13.8%

COc1ccc(C(=O)CCC(=O)O)c(C)c1
inactive: [1] 7.45% | [2] 13.1% | [3] -0.85% | [4] 1.55% | [5] 19.6% | [6] 5.25%

CN(C)c1nc(N)c2ccc(Cl)cc2n1
inactive: [1] -8% | [2] 10.6% | [3] -7.15% | [4] 0.85% | [5] -8.05% | [6] 8.7%

C=C(C)C(=O)Nc1ccc2nn(-c3ccccc3O)nc2c1
inactive: [1] -24.9% | [2] -25.4% | [3] 1.75% | [4] 8.15% | [5] -14.2% | [6] 5.3%

COC(=O)c1ccc(OCc2ccc3nc(OC)c(OC)nc3c2)cc1
inactive: [1] -32.1% | [2] -30.4% | [3] -50.1% | [4] 7.35% | [5] -28.9% | [6] -37%

CCc1c(C)nc2cc(-c3cc(C)n4c(=O)c(CC)c(C)nc4c3)cc(C)n2c1=O
inactive: [1] 1.6% | [2] 9.95% | [3] -12.7% | [4] 1.2% | [5] 3.2% | [6] 3.95%

Cc1ccc(C(C)C)c(OC(=O)NCCCCCCNC(=O)Oc2cc(C)ccc2C(C)C)c1
inactive: [1] -11% | [2] -4.2% | [3] 10.7% | [4] 11.1% | [5] -7.2% | [6] 9.05%

O=C(O)c1cccc(Sc2ccccc2)c1
inactive: [1] -0.05% | [2] 9.25% | [3] 8.25% | [4] -0.85% | [5] -18.9% | [6] 16.6%

COc1ccc(C(C)Nc2cc(OC)c(OC)c(OC)c2)cc1 (stereo unspecified)
inactive: [1] -20.2% | [2] -14.1% | [3] -3.15% | [4] 5.5% | [5] -10.3% | [6] -15.1%

c1ccc(-c2nnc3nn4c(-c5ccccc5)cnnc4c3c2-c2ccccc2)cc1
inactive: [1] -0.05% | [2] -10.3% | [3] -14.8% | [4] 1.4% | [5] -6.05% | [6] 1.5%

N=c1c(-c2ccccc2)cc2ccccc2n1O
inactive: [1] 7.6% | [2] 10.3% | [3] -6.95% | [4] -0.1% | [5] -5.35% | [6] -5.25%

COc1ccc(C)cc1NC(=S)NC(=O)c1cccc([N+](=O)[O-])c1
inactive: [1] 2.25% | [2] 4.85% | [3] 4.45% | [4] -2.5% | [5] 20.2% | [6] 0.3%

CCOC(=O)CC1(c2ccccc2)OC(=O)c2ccccc21 (stereo unspecified)
inactive: [1] 9.05% | [2] 13.2% | [3] 8.65% | [4] 4.75% | [5] 16.9% | [6] -11.2%

C/C(C/C(C)=N/C(N)=S)=N\C(N)=S
inactive: [1] -37.5% | [2] -23.1% | [3] -15.8% | [4] -12.4% | [5] 0.15% | [6] -13.5%

[Br][Pt+2][Br].[NH-]c1cccc(F)c1.[NH-]c1cccc(F)c1
inactive: [1] 50.9% | [2] 11.4% | [3] 39.4% | [4] 6.4% | [5] 5.65% | [6] 46.3%

NC(=S)N/N=C1/CCCC/C1=N/O
inactive: [1] 46.1% | [2] 33.1% | [3] 36.2% | [4] -0.15% | [5] 25.2% | [6] -6.35%

CC1C/C=C2\CSC(NC(=O)/C3=C\N(C/C=C/C=C/C(O)CC(O)CC(=O)N3)C2=O)C(=O)O1 (stereo unspecified)
inactive: [1] 13.7% | [2] 11.7% | [3] 22.2% | [4] 19% | [5] 17.5% | [6] 18.2%

N#CC(CC(=O)c1ccccc1)c1ccc(Cl)cc1 (stereo unspecified)
inactive: [1] 1% | [2] 4.45% | [3] -6.7% | [4] -79.2% | [5] 41.4% | [6] -13.7%

CCc1cccc(C)c1NC(=O)CCc1nnc2s/c(=C\c3cccc4ccccc34)c(=O)n12
inactive: [1] 25.6% | [2] 16.5% | [3] 19.8% | [4] 24.5% | [5] 2.1% | [6] 33.2%

C/C(CC(C)C)=N/Nc1ccc([N+](=O)[O-])cc1[N+](=O)[O-]
inactive: [1] 5.85% | [2] -2.05% | [3] 2.65% | [4] -42.6% | [5] 19.9% | [6] 26.8%

CCOc1ccc2c(N=[N+]=[N-])cc(C)nc2c1
inactive: [1] -46.1% | [2] -11.2% | [3] -18.2% | [4] -67.8% | [5] 5.3% | [6] 5.45%

Cc1ccc(C(=O)Nc2ccc(CP(=O)(O)O)cc2CP(=O)(O)O)cc1NC(=O)c1cccc(N)c1
inactive: [1] -7.3% | [2] -1.95% | [3] 4.4% | [4] 0.4% | [5] 0.8% | [6] -1.25%

CC(=O)NNc1nc(C)c(C(=O)NNC(=O)C(=O)Nc2ccc([N+](=O)[O-])cc2[N+](=O)[O-])s1
inactive: [1] 6.45% | [2] -5.65% | [3] -30.9% | [4] 32.9% | [5] 24.1% | [6] 14.8%

Cc1ccc(C(=O)N/N=C/c2c(O)ccc3ccccc23)cc1
inactive: [1] -4.7% | [2] 20.7% | [3] 9.95% | [4] -24.9% | [5] 38.5% | [6] 27.1%

CCCNC(=O)c1cccc(-c2cccc(C(=O)NCCC)c2)c1
inactive: [1] 30.1% | [2] -10.3% | [3] 28.4% | [4] 12.3% | [5] 25.4% | [6] 31.6%

NC(=O)c1ccc([N+](=O)[O-])cc1
inactive: [1] 6% | [2] -5.15% | [3] 27.1% | [4] -24.8% | [5] -1.4% | [6] 15.3%

O=C(/C=C/c1ccccc1)CCc1c(O)c2ccccc2oc1=O
inactive: [1] 9.05% | [2] -5.3% | [3] 0.45% | [4] 31.1% | [5] 1.85% | [6] 28.8%

O=C(CCCN1CCC(O)(c2ccc(Cl)cc2)CC1)c1ccc(N2CCC(O)CC2)cc1
inactive: [1] 0.8% | [2] -2.05% | [3] -0.65% | [4] -44.6% | [5] 4.4% | [6] 1.1%

Clc1ccc(CCn2ccc3ccccc32)c(Cl)c1
inactive: [1] -12.6% | [2] -10% | [3] 0.05% | [4] 7.2% | [5] 16.9% | [6] 4.35%

NC(=O)CNCC1Cc2ccccc21 (stereo unspecified)
inactive: [1] 21.8% | [2] 6.85% | [3] 0.1% | [4] -16.4% | [5] 4.6% | [6] 7.45%
